Screening data as filed in PubChem.
Sampled rows, rich in hits. Any-hit rate of the full collection: about 4.7%.
hDAT+cocaine: changed human dopamine transporter uptake under cocaine IC80. LLC-PK1 hDAT cells, [14C]-dopamine uptake with cocaine IC80; actives deviate in either direction. Q01959. AID 449768. hit rate 1.3% among 110,000. B-score at 10 µM;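 active = Z score or B-score, a plate-position-corrected score, falls beyond the plate's 99.7% confidence bounds, in either direction; inactive = both scores lie inside the 99.7% bounds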
PTK2B oligo ant: antagonists of human Pyk2 oligomerization; Q14289; Q293 cells, Pyk2 FERM NanoBiT luminescence; stronger effect = lower value; z-score (the deposit names both 25 µM and 10 µM); hit rate 0.83% among 99,000; AID 1347419;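 active = Z-score of -3 or lower, scaled per plate to the spread of control and sample wells; inactive = z-score above -3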;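 also: negative z-score means lost luminescence so less FERM oligomerization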
PLK1 PBD inh: inhibitors of human Plk1 polo box domain binding; hit rate 0.13% among 97,000; inhibition, %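 (tested at about 20 µM)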; Plk1 PBD phosphopeptide binding, fluorescence polarization; P53350; in the data active = inhibition above about 34%, passing the limit was not always enough
sdo1 growth: restores growth of sdo1-depleted yeast; AID 817; S. cerevisiae sdo1-depleted JHY4D growth rescue, OD600 30 h; stronger effect = higher value; pdr5 snq2 efflux-pump mutant strain; z-score at 10 µM; hit rate 0.21% among 140,000;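 active = z-score above 3 at both the 24 hr and the 30 hr optical density reads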
PLK1 kinase inh: inhibitors of human PLK1 kinase; recombinant PLK1 kinase, TR-FRET peptide phosphorylation; hit rate 0.53% among 97,000; P53350; inhibition, % at 10 µM;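 active = inhibition of 50% or more in the single-concentration screen; inactive = inhibition below 50%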
Cav3 T inh: human Cav3.2 channel inhibition, primary screen | O95180 | Cav3.2-expressing cells, Fluo-4 calcium fluorescence FDSS; stronger effect = lower value | B-score at 10 µM | hit rate 4% among 100,000 | AID 449739;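 active = single-dose well whose peak fluorescence ratio is a statistical outlier from its plate by either plate-standardised score or position-corrected B-score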
Large screens that a line does not name were inactive.

CC(C)CCNC(=O)CN(C(=O)Cn1nnc(-c2ccccc2F)n1)c1cccc2c1CCCC2	Cav3 T inh -8
CCc1nc(NCCCn2ccnc2)c2oc3ccccc3c2n1	none
CCCS(=O)(=O)N1CCCC(c2nc(-c3cccc(OC)c3)no2)C1 (stereo not given)	Cav3 T inh -4
CCCN1/C(=C2/SC(=S)N(CC)C2=O)C=Cc2ccccc21	PTK2B oligo ant -3.14
O=C1NC[C@H](Cc2ccccc2)N(CC2CCCCC2)C1=O	none (no result: PTK2B oligo ant, PLK1 PBD inh, sdo1 growth, PLK1 kinase inh)
Cc1ccc(SCCNC(=S)Nc2cc(C)ccc2C)cc1	Cav3 T inh -4.1
O=C(NCc1ccco1)c1ccc(S(=O)(=O)N2CCCc3ccccc32)cc1	Cav3 T inh -3.9
Cc1ccc(-n2nc(-c3cccs3)cc2C(=O)NCC2CCCO2)c(C)c1 (stereo not given)	Cav3 T inh -4.4
Cc1cccc(C)c1NC(=O)CSCc1cccc(CSCC(=O)Nc2c(C)cccc2C)n1	none
CCN(CC)S(=O)(=O)c1ccc(N2CCOCC2)c(NS(=O)(=O)c2ccc(C)c(C)c2)c1	none (no result: hDAT+cocaine, PTK2B oligo ant, PLK1 PBD inh, PLK1 kinase inh, Cav3 T inh)
O=c1c(Cl)c(NCCCO)cnn1-c1nc2ccccc2[nH]1	Cav3 T inh 3.1
CCOC(=O)c1oc2ccccc2c1NC(=O)COc1cccc(OC)c1	none
C/C(CCc1ccc2c(c1)OCO2)=N\N=C1\NC(=O)CC(C(=O)Nc2ccccc2)S1 (stereo not given)	none
N#Cc1cccc(C(c2nnnn2Cc2ccccc2)N2CCCC2)c1 (stereo not given)	none
COc1ccc(C(C)=O)cc1CSc1nnc(Nc2ccccc2)s1	none (no result: hDAT+cocaine, PTK2B oligo ant, PLK1 PBD inh, PLK1 kinase inh, Cav3 T inh)
C/C(=N\OC(=O)c1ccc(Cl)cc1)c1nccs1	hDAT+cocaine -2.8
Cc1ccc(C(c2sc3nc(C)nn3c2O)N2CCN(c3ccccc3F)CC2)cc1 (stereo not given)	Cav3 T inh -5.5
Cc1noc(C)c1COC(=O)C1(c2cccc(F)c2)CCCC1	Cav3 T inh -5.01 (no result: PLK1 PBD inh, PLK1 kinase inh)
COc1cc(NS(=O)(=O)c2ccc(OC)c(C)c2C)c(OC)cc1Cl	Cav3 T inh -7.4
Cc1ccc(C2CC(=O)c3cnc(N4CCc5ccccc5C4)nc3C2)cc1 (stereo not given)	none
Cc1ccc(C(=O)CSc2nnc(-c3c[nH]c4ccccc34)o2)cc1	none
COc1cc(CNCCc2c[nH]c3ccccc23)ccc1OCc1ccc(F)cc1	hDAT+cocaine 4.4
CCCCn1nnc(NC(=O)Cc2ccc(Cl)cc2)n1	none
COc1ccccc1C(c1nnnn1Cc1ccccc1)N1CCN(C2CCCC2)CC1 (stereo not given)	none
Cc1cc(C)n2nc(-c3sccc3-n3c(C)ccc3C)cc2n1	none
CCSc1nnc(NC(=O)CSc2nnc(CNC(=O)c3ccc(OC)c(OC)c3)o2)s1	none (no result: hDAT+cocaine, PTK2B oligo ant, PLK1 PBD inh, PLK1 kinase inh, Cav3 T inh)
CCCC(=O)Nc1cc(C)c2c(=O)oc3ccccc3c2n1	Cav3 T inh -3.9 (no result: PTK2B oligo ant, PLK1 PBD inh, sdo1 growth, PLK1 kinase inh)
O=C(C1CCN(S(=O)(=O)c2cccc3cccnc23)CC1)N1CCN(c2ccc(Cl)cc2)CC1	none (no result: PTK2B oligo ant)
CCCCN(CC)C(=O)Cn1cnc2ccc(S(=O)(=O)N3CCC(C)CC3)cc2c1=O	none (no result: hDAT+cocaine, PTK2B oligo ant, PLK1 PBD inh, PLK1 kinase inh, Cav3 T inh)
Cc1cc(C)c(S(=O)(=O)Nc2cccc(/C=C/C(=O)O)c2)c(C)c1	none (no result: hDAT+cocaine, PTK2B oligo ant, PLK1 PBD inh, PLK1 kinase inh, Cav3 T inh)
O=C(N/N=C/c1ccc(O)cc1)/C(=C/c1ccccc1)CCO	none (no result: hDAT+cocaine, PTK2B oligo ant, PLK1 PBD inh, PLK1 kinase inh, Cav3 T inh)
CCOc1ccc(NC(=O)CSc2nnc(-c3ccccn3)n2N)cc1	none
CCOc1ccc(/C=N/n2c(SC)nnc2-c2ccccc2)cc1OCC	hDAT+cocaine 3.35
CC1CN(Cc2nc3c(c(=O)[nH]c(=O)n3C)n2CC(N)=O)CC(C)O1 (stereo not given)	PLK1 kinase inh 51 (no result: PTK2B oligo ant, Cav3 T inh)
CCCNC(=O)Cn1c(=O)oc2ccccc21	none
CCN(CC)Cc1nc2c(c(=O)[nH]1)C1(CCCC1)Cc1ccccc1-2	Cav3 T inh -6.7
Cc1cc(/C=N/NC(=O)c2cccs2)c(C)n1-c1ccccc1	Cav3 T inh -7.9
O=C(CN1CCN(C(c2ccccc2)c2ccccc2)CC1)NC(=O)NCc1ccco1	Cav3 T inh -5.1
CC1Cc2ccccc2N1C(=O)C1CCCN(S(=O)(=O)c2cccc3cccnc23)C1 (stereo not given)	PLK1 kinase inh 55 (no result: PTK2B oligo ant)
O=C1CC(SCc2nc3ccccc3[nH]2)C(=O)N1c1ccc(Cl)cc1 (stereo not given)	Cav3 T inh -4.9
Cc1ccc(NC(=O)c2c(-c3c(F)cccc3Cl)noc2C)cc1F	Cav3 T inh -8.29 (no result: PLK1 PBD inh, PLK1 kinase inh)
C=CCc1cc(OC)ccc1OCC(O)CN1CCN(c2ccc(OC)cc2)CC1 (stereo not given)	none
COc1ccc(Nc2ncc(C(=O)O)c3ccccc23)cc1	none
Cc1ccc(C(c2nnnn2CCc2ccccc2)N2CCC(C)CC2)cc1 (stereo not given)	Cav3 T inh -7.4
CC(C)(C)OC(=O)N1CCN(C(=O)OCC2c3ccccc3-c3ccccc32)CC1C(=O)O (stereo not given)	none (no result: PTK2B oligo ant, PLK1 PBD inh, sdo1 growth, PLK1 kinase inh)
Fc1ccc(-n2nnnc2-c2cnc(-c3cccs3)nc2C(F)(F)F)cc1	PTK2B oligo ant -3.66
